Measured values as given in PubChem BioAssay AID1159580 (chemical genetic matrix, 2015).
Among all 5,500 compounds or so, about 2,000 (36%) were called active. Not shown: some 18% with an inconclusive outcome. No stated cut-off is given here; in the data, active means normalized growth mostly below about 0.91 (no sharp cut-off); inconclusive means no clear call, values can overlap the other calls; inactive means mostly above about 0.92. The list shows a part of the results.

Assay: chemical genetic growth profiling, strain panel (AID 1159580);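 further: tested at 20 µM; growth read once vehicle control cultures reached saturation at 30 °C; 1 = growth at the plate median or of vehicle wells; lower values mean less growth of the strain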
Details: growth OD

Measured: normalized growth

NNC(=O)c1cnn(-c2ccc(Cl)cc2)c1C(F)(F)F
inactive: S. cerevisiae deletion strains, locus YAL013W, strain DEP1, active compounds read low 0.992 | S. cerevisiae deletion strains, locus YBR229C, strain ROT2, active compounds read low 0.996 | S. cerevisiae deletion strains, locus YCL061C, strain MRC1, active compounds read low 0.983 | S. cerevisiae deletion strains, locus YDL101C, strain DUN1, active compounds read low 0.993 | S. cerevisiae deletion strains, locus YDL134C, strain PPH21, active compounds read low 1.03 | S. cerevisiae deletion strains, locus YDR150W, strain NUM1, active compounds read low 0.94 | S. cerevisiae deletion strains, locus YEL061C, strain CIN8, active compounds read low 0.998 | S. cerevisiae deletion strains, locus YGR078C, strain PAC10, active compounds read low 1.01 | S. cerevisiae deletion strains, locus YHR030C, strain SLT2, active compounds read low 0.976 | S. cerevisiae deletion strains, locus YHR087W, strain rtc3, active compounds read low 0.986 | S. cerevisiae deletion strains, locus YJL187C, strain SWE1, active compounds read low 1 | S. cerevisiae deletion strains, locus YJR043C, strain POL32, active compounds read low 0.946 | S. cerevisiae deletion strains, locus YJR075W, strain HOC1, active compounds read low 1.01 | S. cerevisiae deletion strains, locus YLR039C, strain RIC1, active compounds read low 0.909 | S. cerevisiae deletion strains, locus YLR058C, strain SHM2 (second series), active compounds read low 1 | S. cerevisiae deletion strains, locus YLR085C, strain ARP6, active compounds read low 0.976 | S. cerevisiae deletion strains, locus YLR262C, strain YPT6, active compounds read low 1.01 | S. cerevisiae deletion strains, locus YML094W, strain GIM5, active compounds read low 0.967 | S. cerevisiae deletion strains, locus YMR219W, strain ESC1, active compounds read low 0.998 | S. cerevisiae deletion strains, locus YMR263W, strain SAP30, active compounds read low 0.977 | S. cerevisiae deletion strains, locus YNL153C, strain GIM3, active compounds read low 1 | S. cerevisiae deletion strains, locus YNL298W, strain CLA4 (second series), active compounds read low 1.01 | S. cerevisiae deletion strains, locus YNL322C, strain KRE1, active compounds read low 1 | S. cerevisiae deletion strains, locus YNR030W, strain Alg12, active compounds read low 1.03 | S. cerevisiae deletion strains, locus YOL006C, strain TOP1, active compounds read low 1.02 | S. cerevisiae deletion strains, locus YPL055C, strain LGE1, active compounds read low 0.883 | S. cerevisiae deletion strains, locus YPL241C, strain CIN2, active compounds read low 0.989 | S. cerevisiae deletion strains, locus YPR135W, strain CTF4, active compounds read low 0.916 | S. cerevisiae strains, strain wild type, active compounds read low 1.01
